The list is not random: actives were taken first. Their share in the collection is about 15%.
Sm TGR inh: qHTS Assay for the Inhibitors of Schistosoma Mansoni Peroxiredoxins; Schistosoma mansoni thioredoxin glutathione reductase (TGR), Q962Y6; purified TGR, DTNB reduction, TNB absorbance 405 nm; Potency, µM (top dose mostly 114 µM), for the others: top-dose activity change, negative = inhibition, most hits filed as inhibitors; 360,000 compounds, 3% hits; AID 485364, 2010; further: potency means the concentration at half of the fitted maximal effect; on the % scale 0 is the no-effect control and ±100 the full control effect; nearly all actives have a fitted effect of over 60% in size
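First, TGR (20 nM dispensed) and NADPH were mixed with compound. Second, a 15 min room-temperature incubation followed. Third, further NADPH and then DTNB were added to start the reaction. Finally, TNB absorbance was monitored kinetically.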
Pf growth 48h: Primary qHTS for delayed death inhibitors of the malarial parasite plastid, 48 hour incubation; Potency, µM (top dose mostly 28.7 µM), inactives show at the highest dose activity change, negative = inhibition, usual class: inhibitors; 310,000 compounds, 5.9% hits; P. falciparum luciferase growth in erythrocytes, 48 h; further: potency means the concentration at half of the fitted maximal effect; on the % scale 0 is the no-effect control and ±100 the full control effect
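Cell-based growth assay: transgenic P. falciparum expressing firefly luciferase, cultured in red cells within RPMI 1640 containing 0.5% w/v Albumax, 24 mM bicarbonate and gentamycin. A drop in luciferase activity indicates inhibition.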
Pf growth 96h: Primary qHTS for delayed death inhibitors of the malarial parasite plastid, 96 hour incubation | Potency, µM (titrated, usually from 28.7 µM), for inactives: at the top dose activity change, negative = inhibition, actives largely listed as inhibitors | P. falciparum luciferase reporter growth, 96 h | 320,000 compounds, 6.9% hits; further: potency means the concentration at half of the fitted maximal effect; on the % scale 0 is the no-effect control and ±100 the full control effect
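Two-generation exposure (96 h) targets delayed-death phenotype. Reporter parasites carrying integrated firefly luciferase, in red cells at 2% hematocrit and 0.05% parasitemia final, kept at 37 C, 5% CO2; luminescence loss indicates inhibition.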
HCV inhibitor: qHTS Assay for Inhibitors of Hepatitis C Virus (HCV); Huh7.5.1 HCVcc-Cre infection, luciferase reporter, 44 h; Potency, µM (top dose mostly 41.8 µM), inactives show top-dose activity change, negative = inhibition, actives largely listed as inhibitors; 340,000 compounds, 3.4% hits; further: potency means the concentration at half of the fitted maximal effect; on the % scale 0 is the no-effect control and ±100 the full control effect
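Whole-lifecycle infectious HCVcc-Cre system; cells 1,000/well, compound then virus (~0.5 moi) added 4 h after plating, 44 h culture. Luciferase read 15 sec following 15 min substrate incubation, room temp.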
HCMV antiviral: qHTS Assay for inhibitors of the human cytomegalovirus (HCMV); activity change, negative = inhibition, % at 57.5 µM; 410,000 compounds, 4.5% hits; HFF cells, HCMV-luciferase reporter, 72 h; active compounds read low; in the data active means activity change below about -60%; inconclusive means no clear call, values can overlap the other calls; inactive means above about -39%; further: on the % scale 0 is the no-effect control and ±100 the full control effect
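Luciferase read-out from HCMV-luciferase-infected HFFs (MOI 1 PFU/cell) 72 h post infection at 37C; compounds added after 16 h cell attachment; activity normalized between buffer-only basal and Salinomycin (10uM) inhibitor controls.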
SARS PLP yeast: qHTS of Yeast-based Assay for SARS-CoV PLP; 330,000 compounds, 0.19% hits; S. cerevisiae expressing SARS-CoV PLpro, growth rescue; Potency, µM (top dose mostly 32.9 µM), without a hit: top-dose activity, positive = growth rescue, actives largely listed as activators; calls by dose curve; further: potency means the concentration at half of the fitted maximal effect; 0% is about no effect; nearly all actives have a fitted effect of over 55% in size
* = called active by the depositor; ? = inconclusive; nt = not tested or not shown; ! = a repeat was not active; [ ] = dose if it differs, or a comment. Unless noted, the call rests on the fitted dose curve; in most records, active means well fitted curve in the direction sought with a large enough effect; inconclusive means small, poorly fitted or top-dose-only effect, or another doubt; inactive means no such curve, though single readings can be large; an effect the other way counts as inactive or inconclusive.

SMILES | Sm TGR inh | Pf growth 48h | Pf growth 96h | HCV inhibitor | HCMV antiviral | SARS PLP yeast
Cc1ccc2c(c1)C1CN(C)CCC1N2C(=O)c1cccc(S(=O)(=O)N2CC(C)CC(C)C2)c1 (stereo unspecified) | 0.0% | ? | 13.1µM* | -10.4% | -24.0 | -4.7%
C=C(C)CSc1nnc(-c2cccc(S(=O)(=O)N(C)C)c2)n1-c1cc(OC)ccc1OC | -1.3% | ? | nt | -23.5% | -70.7* | -1.5%
Cc1ccc(C)c(C(=O)Nc2ccncc2)c1 | -17.4% | ? | 2.08µM* | -13.8% | -11.7 | 8.7%
Cc1csc2c(N3CCN(C(=O)Nc4ccc(OC(F)(F)F)cc4)CC3)ncnc12 | 4.8% | 1.47µM* | ? | ? | -25.1 | -3.4%
Cc1cc(C)cc(NC(=O)c2ccc3c(O)c(S(=O)(=O)c4ccccc4)c(=O)[nH]c3c2)c1 | -2.4% | nt | nt | nt | 11.1 | nt
CCOC(=O)c1ccc(NC(=O)NC2=NCCS2)cc1 | nt | nt | nt | nt | -10.7 | nt
CCOc1ccc(CNCc2c(C(=O)O)c(C)n(Cc3c(F)cccc3Cl)c2C)cc1OC | -11.6% | nt | nt | nt | -6.4 | nt
COc1ccc(CNC(=O)CSc2nnc(C)c3c(C)n(-c4ccccc4)nc23)c(OC)c1 | 2.0% | nt | nt | nt | -65.4* | nt
COc1ccc(OCCNC(=S)Nc2cccc3ccccc23)cc1 | 2.8% | ? | ? | ? | -83.8* | -15.6%
CCOCCc1nn2c(=O)cc(COC(=O)c3ccccc3NC(=O)c3ccccc3F)nc2s1 | 0.0% | nt | nt | nt | 8.8 | nt
CC1(CCc2ccccc2)NC(=O)N(CC(=O)Nc2ccc(S(N)(=O)=O)cc2)C1=O (stereo unspecified) | 0.0% | -10.4% | ? | -2.7% | -19.7 | 0.6%
CCCc1ccc(OCC(=O)Nc2sc3c(c2C(=O)OC)CCCCC3)cc1 | -9.6% | nt | nt | nt | 0.2 | nt
CN(C)S(=O)(=O)c1ccc(Cl)c(C(=O)NC2CCN(Cc3ccccc3)C2)c1 (stereo unspecified) | -12.9% | 6.0% | -2.0% | -9.8% | 5.2 | -0.6%
CC(C)(C)c1ccc(-n2nc(C#N)c(Cl)cc2=O)cc1 | 8.91µM* | -16.6% | ? | ? | -100.5* | -23.8%
CCCCc1ccc(S(=O)(=O)N[C@H]2CC[C@@]34CCCN3C(=O)CCC[C@H]4[C@H]2Cc2ccccc2)cc1 | nt | nt | nt | nt | -30.5 | nt
CCN1CCCC1CNC(=O)c1cc(NC(C)=O)c(N(C)C)cc1OC (stereo unspecified) | -24.6% | 7.7% | ? | 7.6% | -68.3* | 2.5%
OC(CCN1CCCCC1)c1ccc(-c2ccccc2)cc1 (stereo unspecified) | 6.2% | nt | 4.65µM* | ? | 14.0 | -2.4%
Cc1cccc(C(=O)NC2CCN(S(=O)(=O)c3ccccc3F)CC2)c1 | 8.2% | ? | -11.2% | -5.6% | -21.0 | 5.6%
Cn1c(=O)[nH]c(=O)c2c1nc(N1CCCCCC1)n2CCOc1ccccc1 | 10.3% | 9.3% | 1.1% | -14.2% | 18.2 | -0.1%
CN(C(=O)c1cccc(NC(=O)Cc2ccc(NC(=O)C3CCN(C(=O)C4CCC4)CC3)cc2)c1)C1CCC1 | nt | nt | nt | -18.6% | 1.6 | nt
Cc1n[nH]c(C)c1CCN | -1.2% | ? | nt | 22.3% | -26.0 | -1.6%
CCC(=O)Nc1cc(C(=O)NCC2CCCN2CC)c(OC)cc1N(C)C (stereo unspecified) | 12.3% | 8.7% | ? | 12.4% | 48.1 | 2.1%
CCOC(=O)N/N=C/c1ccc(N2CCOCC2)s1 | -9.5% | 2.62µM* | 38.0% | 1.4% | -1.4 | 7.2%
COc1cc2c(cc1OC)C(c1cc(OC)c(O)c(OC)c1)CC(=O)N2 (stereo unspecified) | ? | nt | nt | nt | 14.8 | nt
Cc1cccc(Nc2nc(OCC#N)nc(N(C)C)n2)c1 | 0.9% | -179.3% | 11.7µM* | -5.5% | 37.7 | 0.5%
SMILES | Sm TGR inh | Pf growth 48h | Pf growth 96h | HCV inhibitor | HCMV antiviral | SARS PLP yeast
CCOC(=O)c1c(C)[nH]c(C)c1C(=O)CSc1nnc(-c2ccncc2)n1Cc1ccccc1 | 0.4% | nt | 10.4µM* | -26.2% | -16.4 | 0.2%
CCCN(CC(=O)Nc1ccc(F)c(F)c1F)C(=O)CN1C(=O)NC2(CCCCC2)C1=O | nt | nt | nt | -4.4% | ? | nt
c1ccc(CNCc2ccc3c(c2)OCO3)nc1 | 0.0% | 35.6% | ? | -9.5% | 27.0 | -22.9%
CCCCC(=O)N(C)c1c(CC)nc2c(OCc3cccc(Cl)c3)cccn12 | nt | nt | nt | nt | -8.0 | nt
COCCOC(=O)c1[nH]c2c(c1C)C(=O)CC(c1cc(OC)ccc1OC)C2 (stereo unspecified) | -0.3% | 1.9% | ? | ? | 3.9 | -0.9%
CCOc1cc(/C=N/O)cc(Cl)c1OC | 0.0% | 34.3% | ? | 11.2µM* | -18.7 | -30.3%
COc1ccc2c(c1)C(=NN)c1cc(OC)ccc1-2 | 0.9% | ? | -51.8% | ? | -87.1* | 3.8%
CCC(C)C(=O)Nc1nnc(SCC(=O)NC(C)(C)C)s1 (stereo unspecified) | -4.1% | 8.4% | ? | 0.6% | -8.8 | 1.3%
COc1ccc(N2CCN(c3cc(C(=O)NC4CCCCC4)ncn3)CC2)cc1OC | nt | nt | nt | nt | -13.9 | nt
CCN(CC)CCCOC(=O)C(c1ccccc1)c1ccccc1 | 7.1% | ? | ? | 0.562µM* | -27.4 | 0.9%
COc1ccc2c(c1)/C(=C\c1cccc(/C=C3/C(=O)Nc4ccc(OC)cc43)n1)C(=O)N2 | nt | nt | nt | 2.82µM* | -98.0* | nt
O=C(COC(=O)c1ccc(S(=O)(=O)C(F)F)cc1)Nc1cccnc1Cl | -10.3% | -19.0% | 11.2% | 12.5% | -23.4 | -0.9%
CSCc1ccc(C(=O)NC2CC(C)(C)Cc3c2cnn3-c2ccc(F)cc2)o1 (stereo unspecified) | ? | ? | ? | -11.7% | -23.9 | -0.5%
COC(=O)[C@H](Cc1ccccc1)NC(=O)[C@@H](N)CC(=O)O | nt | 6.7% | 34.0% | 0.562µM* | ? | nt
CC1CCN(c2nncc3ccccc23)CC1 | 4.7% | ? | 6.57µM* | -9.3% | -33.9 | -10.7%
Clc1cccc(-c2ccc(C3Nc4cccc5cccc(c45)N3)o2)c1 | nt | nt | nt | nt | nt | 7.9%
